Assay [1] in a line: AP1 Signaling Pathway (AID 357).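 Further: ME-180 reporter cells stimulated with EGF at its EC50 level; on the % scale 0 is the no-effect control and ±100 the full control effect.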 Conditions: ME-180 AP-1-bla reporter, EGF-induced, beta-lactamase ratio, 5 h; at 17.2 µM (top of the series) unless noted. The essentials: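 Modulation of EGF-driven AP-1 transcription was assessed with a beta-lactamase reporter in ME-180 cells. Compound and EC50 EGF were co-incubated 5 hours at 37 °C before 2.5-hour CCF4 loading at room temperature and dual-emission reading.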

Assay [2] is described as follows: NFAT Signaling Pathway (AID 444).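 Further: carbachol stimulus at about its EC50 of 1 µM final; on the % scale 0 is the no-effect control and ±100 the full control effect.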 The conditions noted are these: Jurkat NFAT-bla M1, carbachol, beta-lactamase ratio, 5 h; at 17.2 µM (top of the series) unless noted. The essentials: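 Jurkat cells carrying an NFAT-driven β-lactamase reporter and co-transfected muscarinic M1 receptor were treated with compound plus carbachol (1 uM final, an EC50 level) for 5 h at 37 °C. CCF4 loading followed for 1 h at RT; 460/530 nm ratio gave %activity.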

Assay [3] can be described thus: Stat Signaling Pathway (AID 446).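 Further: ME-180 cervical cancer cells given 40 pM IL-6 alongside compound; SIE-controlled beta-lactamase reporter measured as 460/530 nm FRET emission ratio; on the % scale 0 is the no-effect control and ±100 the full control effect.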 The conditions noted are these: ME-180 (cervical carcinoma) SIE beta-lactamase reporter, IL-6 stimulated, 5 h; at 17.2 µM (top of the series) unless noted. The essentials: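 FRET read-out (405 nm excitation, 460/530 nm emission) of a beta-lactamase reporter under a STAT-inducible element in ME-180 cervical carcinoma cells. Cells with compound receive 40 pM IL-6 for 5 h. Values are normalised to AC90 stimulation and AC90 JAK-inhibitor controls.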

Assay [4] addresses Cytochrome P450 1A2 (Homo sapiens) (UniProt P05177). The experiment in a line: p450-cyp1a2 (AID 410; calls by dose curve; further: potency means the concentration at half of the fitted maximal effect). Summed up: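 20nM CYP1A2, 100uM Luciferin-ME (=Km), 100mM KPO4; cpd 10 min RT; +NADPH regen, 60 min RT; stop/detect 20 min; luminescence. Normalized to furafylline 57 uM = full inhibition.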
In assay [5] the target is Glucocorticoid receptor (Homo sapiens) (UniProt P04150). The assay can be described thus: GR-GFP Redistribution (AID 450;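 active means compounds whose dose series gives a full or clear partial fitted curve of increased nuclear translocation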; further: potency means the concentration at half of the fitted maximal effect).
Chain of Glucocorticoid receptor (Homo sapiens) (P04150 whole entry, looked up, the tested form may be a part): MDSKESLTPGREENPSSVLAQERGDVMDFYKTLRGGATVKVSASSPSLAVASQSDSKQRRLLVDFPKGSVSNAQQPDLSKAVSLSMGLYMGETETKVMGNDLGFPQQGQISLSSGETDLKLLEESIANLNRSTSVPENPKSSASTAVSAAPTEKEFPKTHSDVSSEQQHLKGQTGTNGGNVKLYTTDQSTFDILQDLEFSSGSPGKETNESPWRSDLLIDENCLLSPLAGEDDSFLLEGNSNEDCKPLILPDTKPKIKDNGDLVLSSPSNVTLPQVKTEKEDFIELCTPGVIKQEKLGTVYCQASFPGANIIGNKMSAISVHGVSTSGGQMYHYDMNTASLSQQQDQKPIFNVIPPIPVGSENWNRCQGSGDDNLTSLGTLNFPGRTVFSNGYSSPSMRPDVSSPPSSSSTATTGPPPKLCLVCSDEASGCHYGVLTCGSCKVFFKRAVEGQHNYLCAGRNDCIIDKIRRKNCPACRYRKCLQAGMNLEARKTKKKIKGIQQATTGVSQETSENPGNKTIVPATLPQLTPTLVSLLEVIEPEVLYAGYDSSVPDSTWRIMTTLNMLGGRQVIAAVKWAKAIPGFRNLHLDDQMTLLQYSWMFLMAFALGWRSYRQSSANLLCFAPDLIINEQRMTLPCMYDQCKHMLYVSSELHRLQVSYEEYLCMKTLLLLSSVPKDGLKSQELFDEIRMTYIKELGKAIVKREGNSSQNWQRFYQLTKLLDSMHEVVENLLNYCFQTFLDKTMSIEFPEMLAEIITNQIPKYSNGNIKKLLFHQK
In assay [6] the target is Mitogen-activated protein kinase 10 (Mus musculus) (UniProt Q61831). The assay can be described thus: JNK3 AlphaScreen Assay (AID 530).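 Further: kinase came from lysate of stimulated human HepG2 cells; signal reports phosphorylation of biotinylated GST-cJun 1-79 at Ser73 with 10 µM ATP; on the % scale 0 is the no-effect control and ±100 the full control effect.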 Summed up: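 Biotinylated GST-cJun(1-79) served as substrate for JNK3 in HepG2 lysates stimulated with IL-1beta and TNF-alpha. ATP was 10 uM final, pH 7.6. Ser73 phosphorylation was quantified by AlphaScreen (680 nm excitation).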
Assay [7] has as its target 3',5'-cyclic-AMP phosphodiesterase 4B (Homo sapiens) (UniProt Q07343). The experiment in a line: qHTS Assay for Inhibitors of PDE-IV (AID 607; active means well fitted activation curve with a large enough effect in the main read-out, with a control signal flat, not every such curve was filed as active; further: % of control where 0% means no effect). The essentials: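 Cell-based read-out of cAMP via a modified cyclic nucleotide-gated channel and membrane potential dye (535/590 nm) in HEK293 cells expressing PDE4 endogenously. Compounds tested up to 22.9 uM final; 100 uM RO 20-1724 reference.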

A short description of assay [8]: qHTS Assay for Identification of Small Molecule Agonists for Thrombopoietin (TPO) Signaling Pathway (AID 917; active means well fitted curve in the direction sought with a large enough effect; an effect the other way counts as inactive or inconclusive; further: on the % scale 0 is the no-effect control and ±100 the full control effect). The essentials: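 Cell-based luciferase reporter screen. Mouse Ba/F3 line stably expressing human TPO receptor; IL-3 removed overnight before plating. Co-treatment with compound and EC50 TPO (26 pM), 24 hrs at 37 C, then luminescence.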
(Quantitative high-throughput screening tests each substance at several concentrations.)

In assay [9] the target is Pyruvate kinase (Leishmania mexicana) (UniProt Q27686). The assay can be described thus: qHTS Validation Assay for Inhibitors of Leishmania Mexicana Pyruvate Kinase (AID 945; active means well fitted curve in the direction sought with a large enough effect; an effect the other way counts as inactive or inconclusive;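 further: 0% = DMSO only neutral control wells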). The essentials:
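Purified LmPYK (E451W mutant, 0.2 nM) was incubated 1 h at room temperature with 0.5 mM PEP and 0.1 mM ADP in 50 mM imidazole pH 7.2, 50 mM KCl, 7 mM MgCl2; ATP formed was read by PKLight luminescence, normalized to DMSO wells.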

For assay [10], the target named is Pyruvate kinase PKM (Homo sapiens) (UniProt P14618). The assay can be described thus: qHTS Assay for Activators of Human Muscle Pyruvate Kinase (AID 954; active means well fitted curve in the direction sought with a large enough effect, not every such curve was filed as active;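 further: 0% = uninhibited enzyme and -100% = no enzyme or full thiadiazolimine inhibition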). The essentials:
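ATP production by PKM2 detected via luciferase luminescence after 1 h room-temperature reaction (0.1 nM enzyme, PEP at Km 0.5 mM, ADP 0.1 mM, pH 7.2 imidazole buffer). Inhibition scaled to no-enzyme control; activation referenced to 0.3 nM enzyme wells.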

In assay [11] the target is Alpha-galactosidase A (Homo sapiens) (UniProt P06280). The assay can be described thus: Counterscreen for Glucocerebrosidase Inhibitors: qHTS Assay for Human alpha-Galactosidase at pH 4.5 (AID 992; active means well fitted curve in the direction sought with a large enough effect; an effect the other way counts as inactive or inconclusive; further: 0% is about no effect). The essentials:
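Fluorogenic 1536-well qHTS at pH 4.5 (citrate, Tween-20): 2 nM enzyme, 80 uM 4-MU-alpha-galactoside, 20 min room temperature, NaOH/glycine stop. Titration 0.7 nM to 77 uM, data normalized to no-enzyme and full-activity controls, Hill-fitted AC50.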

Assay [12] has as its target alpha-glucosidase (Oryza sativa, rice) (UniProt Q653V4). The assay can be described thus: Counterscreen for Glucocerebrosidase Inhibitors: qHTS Assay for Rice alpha-Glucosidase at pH 5.0 (AID 997; active means well fitted curve in the direction sought with a large enough effect; an effect the other way counts as inactive or inconclusive;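 further: 0% = full activity with enzyme and -100% = basal without enzyme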). The essentials:
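Endpoint fluorogenic assay at pH 5.0: compounds (0.7 nM to 77 uM) titrated against 4 nM rice enzyme and 400 uM 4-MU-alpha-glucoside for 20 min at room temperature; NaOH/glycine stop, read ex 365/em 440 nm, Hill-fitted AC50.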
Background: A counterscreen serves to expose hits that act by an unwanted route or on another target.

The target in assay [13] is Glucocorticoid receptor (Homo sapiens) (UniProt P04150). The assay can be described thus: GR-EFC Redistribution (AID 451; calls by dose curve; further: potency means the concentration at half of the fitted maximal effect). Conditions: CHO-K1 GR-EFC translocation, beta-gal luminescence, 2 h. Summed up:
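CHO-K1 cells stably expressing nuclear-localized β-gal enzyme acceptor and GR fused C-terminally to the enzyme donor fragment; ligand-driven nuclear translocation restores β-gal by complementation. Compounds titrated up to 46 uM final, 2 h at 37 °C; luminescence read.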

The target in assay [14] is Cytochrome P450 3A4 (Homo sapiens) (UniProt P08684). The assay can be described thus: qHTS Assay for Activators of Cytochrome P450 3A4 (AID 885; active means well fitted curve in the direction sought with a large enough effect; an effect the other way counts as inactive or inconclusive; further: nearly all actives have a fitted effect of over 65% in size). Summed up:
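Luminescent readout of luciferin formed from 25 uM Luciferin-PPXE (KM level) by 20 nM CYP3A4 in 200 mM KPO4, with 60 min NADPH-driven reaction at room temperature after 10 min compound exposure. Ketoconazole (57 uM) defined 100% inhibition.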

Assay [15] is described as follows: Confirmation and Secondary Assay for Modulators of Hemoglobin Beta Chain Splicing at IVS2 705 locus (AID 930; active means well fitted curve in the direction sought with a large enough effect; an effect the other way counts as inactive or inconclusive;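 further: HeLa cells stably expressing the EGFP-705 splicing reporter; % of control where 0% means no effect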). Summed up: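 Restored EGFP fluorescence after 2-day compound exposure reports splicing correction in IVS2-705 EGFP reporter HeLa cells; positive control was 500 nM splice-blocking PNA oligo. Signal measured as well total peak GFP intensity (488 nm excitation).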

This is an account of results in PubChem BioAssay (NCATS).

Molecules are shown by their SMILES. Values without a mark were called inactive. Records with an inconclusive call do not appear. Activity calls are given as the source filed them. Unless noted, the call rests on the fitted dose curve; in most records, active means well fitted curve in either direction with a large enough effect (not every such curve was filed as active); inconclusive means small, poorly fitted or top-dose-only effect, or another doubt; inactive means flat fitted curve, though single readings scatter.

Chain of Cytochrome P450 1A2 (Homo sapiens) (P05177 whole entry, looked up): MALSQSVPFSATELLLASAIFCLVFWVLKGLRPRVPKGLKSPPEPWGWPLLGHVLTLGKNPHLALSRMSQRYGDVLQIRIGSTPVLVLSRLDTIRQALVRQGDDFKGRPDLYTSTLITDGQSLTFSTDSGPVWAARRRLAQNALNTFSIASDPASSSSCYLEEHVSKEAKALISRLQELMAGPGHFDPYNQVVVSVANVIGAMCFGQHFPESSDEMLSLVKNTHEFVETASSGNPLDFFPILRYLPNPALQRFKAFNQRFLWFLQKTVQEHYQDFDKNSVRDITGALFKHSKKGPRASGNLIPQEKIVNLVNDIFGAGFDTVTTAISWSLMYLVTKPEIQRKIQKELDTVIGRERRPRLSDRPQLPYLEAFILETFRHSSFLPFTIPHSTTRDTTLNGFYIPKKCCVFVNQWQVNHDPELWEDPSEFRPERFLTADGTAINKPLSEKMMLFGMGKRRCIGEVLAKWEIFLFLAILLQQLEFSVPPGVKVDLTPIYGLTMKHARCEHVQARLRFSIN
Chain of 3',5'-cyclic-AMP phosphodiesterase 4B (Homo sapiens) (Q07343 whole entry, looked up): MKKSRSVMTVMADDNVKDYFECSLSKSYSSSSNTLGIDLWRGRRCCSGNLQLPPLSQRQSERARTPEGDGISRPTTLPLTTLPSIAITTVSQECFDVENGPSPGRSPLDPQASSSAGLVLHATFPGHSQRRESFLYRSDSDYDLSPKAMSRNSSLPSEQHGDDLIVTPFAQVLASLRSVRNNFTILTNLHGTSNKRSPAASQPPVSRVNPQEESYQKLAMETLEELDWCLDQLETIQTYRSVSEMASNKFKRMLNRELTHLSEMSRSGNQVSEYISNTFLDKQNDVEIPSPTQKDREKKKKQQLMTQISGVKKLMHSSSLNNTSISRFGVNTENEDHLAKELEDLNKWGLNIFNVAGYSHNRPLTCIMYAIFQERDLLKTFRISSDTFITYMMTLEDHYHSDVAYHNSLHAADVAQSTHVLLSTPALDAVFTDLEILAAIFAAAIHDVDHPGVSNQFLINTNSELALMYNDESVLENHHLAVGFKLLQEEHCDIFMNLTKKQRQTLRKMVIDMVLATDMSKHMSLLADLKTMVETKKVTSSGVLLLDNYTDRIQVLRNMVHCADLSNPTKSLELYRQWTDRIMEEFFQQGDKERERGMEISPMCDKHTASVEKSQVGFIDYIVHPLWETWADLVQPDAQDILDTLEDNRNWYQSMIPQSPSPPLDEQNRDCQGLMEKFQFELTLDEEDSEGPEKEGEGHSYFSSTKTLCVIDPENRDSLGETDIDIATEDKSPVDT
Chain of Pyruvate kinase PKM (Homo sapiens) (P14618 whole entry, looked up): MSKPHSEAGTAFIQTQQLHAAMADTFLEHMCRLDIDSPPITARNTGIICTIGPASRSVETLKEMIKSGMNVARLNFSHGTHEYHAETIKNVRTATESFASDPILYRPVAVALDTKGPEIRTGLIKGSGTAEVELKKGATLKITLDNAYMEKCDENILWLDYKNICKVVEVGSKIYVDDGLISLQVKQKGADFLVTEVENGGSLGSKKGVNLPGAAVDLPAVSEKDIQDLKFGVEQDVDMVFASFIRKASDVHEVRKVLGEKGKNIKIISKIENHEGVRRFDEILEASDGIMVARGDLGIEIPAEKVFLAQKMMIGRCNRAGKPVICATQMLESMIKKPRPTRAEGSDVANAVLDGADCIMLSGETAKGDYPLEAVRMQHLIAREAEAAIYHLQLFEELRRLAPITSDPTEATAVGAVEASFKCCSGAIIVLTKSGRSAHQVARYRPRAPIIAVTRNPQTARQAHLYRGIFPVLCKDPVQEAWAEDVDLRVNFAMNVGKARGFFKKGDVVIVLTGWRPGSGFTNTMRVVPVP
Chain of Cytochrome P450 3A4 (Homo sapiens) (P08684 whole entry, looked up): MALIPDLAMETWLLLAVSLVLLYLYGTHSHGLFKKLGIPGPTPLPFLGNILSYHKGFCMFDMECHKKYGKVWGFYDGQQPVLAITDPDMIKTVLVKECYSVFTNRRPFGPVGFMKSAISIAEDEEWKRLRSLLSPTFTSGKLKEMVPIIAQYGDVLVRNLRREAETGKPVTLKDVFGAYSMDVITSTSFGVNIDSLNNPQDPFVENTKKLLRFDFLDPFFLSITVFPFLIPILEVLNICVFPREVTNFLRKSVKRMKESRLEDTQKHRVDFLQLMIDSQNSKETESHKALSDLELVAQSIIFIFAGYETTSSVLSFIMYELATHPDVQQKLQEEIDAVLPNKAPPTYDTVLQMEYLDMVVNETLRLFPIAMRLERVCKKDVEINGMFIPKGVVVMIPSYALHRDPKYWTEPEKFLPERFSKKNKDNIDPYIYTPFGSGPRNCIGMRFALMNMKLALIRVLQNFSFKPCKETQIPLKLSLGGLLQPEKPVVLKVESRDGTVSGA
Chain of Pyruvate kinase (Leishmania mexicana) (Q27686 2-499 E452W): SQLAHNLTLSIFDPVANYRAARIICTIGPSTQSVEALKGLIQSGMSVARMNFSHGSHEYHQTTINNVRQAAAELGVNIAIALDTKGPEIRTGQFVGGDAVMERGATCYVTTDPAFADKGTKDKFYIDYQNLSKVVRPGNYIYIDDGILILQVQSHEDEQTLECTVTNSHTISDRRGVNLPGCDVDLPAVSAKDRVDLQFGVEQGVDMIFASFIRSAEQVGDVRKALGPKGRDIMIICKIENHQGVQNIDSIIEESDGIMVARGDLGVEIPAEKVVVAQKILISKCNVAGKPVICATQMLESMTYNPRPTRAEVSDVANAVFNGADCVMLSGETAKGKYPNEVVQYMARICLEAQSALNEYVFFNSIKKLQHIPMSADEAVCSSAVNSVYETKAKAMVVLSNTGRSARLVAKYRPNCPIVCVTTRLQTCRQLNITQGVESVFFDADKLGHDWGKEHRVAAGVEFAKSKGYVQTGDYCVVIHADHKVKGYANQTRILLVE
Chain of Alpha-galactosidase A (Homo sapiens) (P06280 whole entry, looked up): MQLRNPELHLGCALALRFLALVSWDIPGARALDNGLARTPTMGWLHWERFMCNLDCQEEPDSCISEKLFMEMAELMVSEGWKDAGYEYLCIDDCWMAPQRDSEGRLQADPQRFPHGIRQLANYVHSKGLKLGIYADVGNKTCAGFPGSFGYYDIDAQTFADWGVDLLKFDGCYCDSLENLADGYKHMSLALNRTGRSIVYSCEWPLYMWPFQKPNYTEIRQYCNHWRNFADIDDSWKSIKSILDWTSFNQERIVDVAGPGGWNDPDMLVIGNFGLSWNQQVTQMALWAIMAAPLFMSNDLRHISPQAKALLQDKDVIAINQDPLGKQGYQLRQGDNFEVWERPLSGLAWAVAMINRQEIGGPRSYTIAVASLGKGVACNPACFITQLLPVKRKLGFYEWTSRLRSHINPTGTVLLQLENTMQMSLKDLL

In the case of `CCOC(=O)N1CCN(/C=C(\C#N)c2nc3ccccc3s2)CC1`, the activity change, negative = inhibition in assay [1] was -15.9%; in assay [2] it was 13.1%. Further, in assay [3], the activity, negative = inhibition was -10%.
For the compound `CCCCCCCCCCCCCCCCCCNC(=O)OC[C@@H](COP(=O)([O-])OCC[n+]1ccsc1)OC`, the activity change, negative = inhibition in assay [1] is 1.14% [at 38 µM]. Moreover, the Potency entry in assay [4], in assay [6], in [7], in assay [8] and in assay [9] was “inactive” throughout. Moreover, in assay [3], the activity, negative = inhibition was -15% [at 38 µM]. For the same compound, in assay [5], the Potency was > 46 µM. For the same compound, the call in assay [10], in assay [11] and in assay [12] was inactive.
Take `CCN(CC)CCCN1C(=O)C(O)=C(C(=O)c2ccc(C)o2)C1c1ccc(C)o1` (stereo unspecified): the activity change, negative = inhibition in [1] was 5.4%; in assay [2] it was -12.9%. For the same compound, the activity, negative = inhibition in assay [3] is 9.39%.
Take `COCCNc1nc(-c2ccc(N(C)C)cc2)nc2ccccc12`: the activity change, negative = inhibition in assay [1] is 26.5% [at 7.69 µM]. Besides, the Potency in [4] is 0.631 µM (active); in assay [5], > 46 µM; in assay [13], > 46 µM. In assay [3], the activity, negative = inhibition is 4.49% [at 7.69 µM]. Moreover, the Potency entry in assay [6], in assay [7], in [14] and in assay [15] was “inactive” each time.
For the compound `CC(C)N1CCc2c(sc(N)c2C#N)C1`, the activity change, negative = inhibition is 5.12% in assay [1] and -22.4% in [2]. In [3], the activity, negative = inhibition is -5%. Further, the Potency in assay [5] is > 20.6 µM.
On the same counts, the results for `CC(C(=O)N1CCOCC1)N1C(=O)c2ccccc2C1=O` (stereo unspecified) are 14.2%, -4.66%, 10.1% and > 20.6 µM.
In the same order, the values of `CC(NC(=O)Nc1nnc(C(F)(F)F)s1)(C(F)(F)F)C(F)(F)F` are -3.33%, 0.893%, 0.617% and > 20.6 µM.
In the case of `CC1(C)CC(=O)C2=C(C1)OC(N)=C(C#N)C21C(=O)N(CN2CCOCC2)c2ccccc21` (stereo unspecified), the activity change, negative = inhibition in [1] is 15.6%; in [2], 1.95%. Moreover, in [3], the activity, negative = inhibition is 5.03%.
In the same order, the values of `O=C1NC(c2cccs2)Nc2ccccc21` (stereo unspecified) are -27%, -4.93% and -4.53%.
Consider `CCOC(=O)CNC(=O)CCCCCC(=O)NCC(=O)OCC`, for which the results for the activity change, negative = inhibition in assay [1] and in assay [2] were 7.11% and 1.76%, respectively. For the same compound, the activity, negative = inhibition in assay [3] was 7.81%. The Potency in assay [5] was > 20.6 µM.
Turning to `COc1cccc(C2C(C(=O)c3cccs3)=C(O)C(=O)N2c2cc(C)on2)c1` (stereo unspecified), the activity change, negative = inhibition in assay [1] was -6.29%; in [2] it was 16.2%. For the same compound, the activity, negative = inhibition in [3] is -7.97%.
